Bioassay records as filed in PubChem BioAssay.
A selection: hits, their analogues and other compounds. The true share with any hit is near 2.8%.
PI4K2A block: blocks human PI4K2A kinase activity; purified PI4K2A, ADP-Glo luminescence, 1 h; stronger effect = lower value; 420,000 tested, 0.13% active; activity change, negative = inhibition, % at 76.9 µM; Q9BTU6; in the data active = activity change below about -50%; inconclusive = mostly about -30% to -49%
Target sequence (Q9BTU6 whole entry, looked up): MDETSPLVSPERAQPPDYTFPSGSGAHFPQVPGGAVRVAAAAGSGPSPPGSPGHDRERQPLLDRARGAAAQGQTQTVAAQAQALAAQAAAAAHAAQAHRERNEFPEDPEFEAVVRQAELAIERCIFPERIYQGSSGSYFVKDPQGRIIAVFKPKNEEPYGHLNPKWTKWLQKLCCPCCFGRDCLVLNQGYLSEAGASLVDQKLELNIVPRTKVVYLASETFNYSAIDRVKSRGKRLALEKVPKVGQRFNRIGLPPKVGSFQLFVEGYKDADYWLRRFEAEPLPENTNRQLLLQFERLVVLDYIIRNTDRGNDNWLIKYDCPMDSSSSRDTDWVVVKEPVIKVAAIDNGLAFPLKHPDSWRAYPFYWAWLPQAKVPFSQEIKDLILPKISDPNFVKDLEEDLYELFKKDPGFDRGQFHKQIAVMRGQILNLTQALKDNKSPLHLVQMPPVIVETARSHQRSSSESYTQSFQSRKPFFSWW
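In this quantitative HTS, ADP production by PI4K2A was quantified luminescently after 1 h at ambient temperature; 100 microM adenosine served as plate-quality control.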
PI5P4K alpha inh: blocks human PI5P4K alpha kinase activity; P48426; PI5P4Kalpha enzyme, ADP-Glo luminescence, 60 min; stronger effect = lower value; max response, %; 330,000 tested, 1.2% active; active = max response of -50% or lower; inconclusive = between -30% and -50%; inactive = -30% or higher; note: value at the top dose of about 77 µM
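qHTS, 1536-well: enzyme/substrate mix, compound by pin tool, 5 microM ATP final; RT 60 min; ADP-Glo reagents 1 (45 min) then 2 (30 min); luminescence.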
POLH inh: blocks human DNA polymerase eta activity; Q9Y253; recombinant Pol eta, fluorescent DNA replication assay; Potency, µM (series often up to 114 µM), usual class: inhibitors; 390,000 tested, 1.2% active; AID 588591
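Fluorescent replication assay: 50 nM final substrate added after a 15 min room-temperature compound preincubation with 10 nM enzyme. Signal taken at 0 min and again at 10 min.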
Pol beta inh: inhibitors of human DNA polymerase beta; P06746; Pol beta primer extension/strand displacement, fluorescence kinetic; Potency, µM (series often up to 114 µM), actives largely listed as inhibitors; 340,000 tested, 1.3% active; AID 485314
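Human Pol beta at 10 nM; strand-displacement substrate 50 nM final. Compound exposure 15 min at room temperature before start, reaction 10 min at room temperature.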
Pol iota inh: inhibitors of human DNA polymerase iota; Q9UNA4; Pol iota fluorescent replication assay, 10 min; Potency, µM (titrated, usually from 115 µM), most hits filed as inhibitors; 390,000 tested, 1% active; AID 588590
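Fluorescent replication assay read twice, at 0 min and 10 min after adding 50 nM (final) substrate. Enzyme (10 nM) and compounds were first incubated 15 min at room temperature; enzyme-free buffer wells were negative controls.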
POLK inh: blocks human DNA polymerase kappa activity; 400,000 tested, 0.53% active; AID 588579; purified Pol kappa, fluorescent DNA synthesis assay, 10 min; Potency, µM (doses to about 107 µM), actives largely listed as inhibitors
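Here, compound and 10 nM enzyme are combined for 15 min at room temperature; adding 50 nM substrate (final) starts DNA synthesis, tracked by fluorescence at 0 and 10 min against buffer-only wells.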
Each line names hits and unclear results; the compound was inactive in the other large screens. Unless noted, calls come from the whole dose curve; as a rule, active = well fitted inhibition curve with a large enough effect; inconclusive = small, poorly fitted or top-dose-only effect, or another doubt; inactive = no such curve, though single readings can be large or run the other way.

O=C1NC(=S)S/C1=C\c1coc2ccccc2c1=O	PI5P4K alpha inh -73, Pol iota inh inconclusive
Cc1cc(C)cc(OCC(=O)Nc2ccc(-n3cnnn3)cc2)c1	Pol iota inh 31.6µM (no result: Pol beta inh)
Cc1cc(C(=O)COC(=O)Cc2ccc(Cl)cc2)c(C)n1C	POLH inh inconclusive, Pol iota inh 35µM, POLK inh inconclusive (no result: Pol beta inh)
CC(=O)N1Cc2ccccc2CC1C(=O)OCC(=O)c1c(N)n(C)c(=O)n(C)c1=O (stereo not drawn)	POLH inh inconclusive (no result: Pol beta inh)
O=C(O)c1c(-c2ccccc2)oc2ccc(OCc3ccc(Cl)c(Cl)c3)cc12	POLH inh inconclusive, Pol beta inh inconclusive (no result: PI5P4K alpha inh)
Nc1c(N=Nc2ccc([N+](=O)[O-])cc2)c(S(=O)(=O)O)cc2cc(S(=O)(=O)O)c(/C=C/c3ccccc3)c(O)c12	Pol iota inh 25µM, POLK inh 32µM (no result: PI4K2A block, PI5P4K alpha inh, POLH inh, Pol beta inh)
COc1ccccc1CNS(=O)(=O)c1ccc2[nH]c3c(c2c1)CCCCC3	none (no result: PI5P4K alpha inh)
COc1cc(Cl)c(CC(=O)NO)cc1OC	none (no result: PI4K2A block, PI5P4K alpha inh, POLH inh, Pol beta inh)
O=C(Cn1cc(C(=O)c2ccco2)c2ccccc21)Nc1ccccc1	Pol beta inh inconclusive
CC(C)(C)n1ncc2c(=O)n(Cc3ccc([S+](=O)([O-])N4CCOCC4)cc3)cnc21	none (no result: PI4K2A block, PI5P4K alpha inh, POLH inh, Pol beta inh)
CN(C)C(=O)CNC(=O)Cc1ccccc1	none (no result: PI5P4K alpha inh, POLH inh, Pol beta inh, Pol iota inh, POLK inh)
CCNC(=O)c1ccc(CSc2ccc(Cl)cc2)cc1	Pol iota inh 79µM
COc1ccc(/C=C2\CCn3c2nc2cc(C(=O)O)ccc2c3=O)cc1O	PI5P4K alpha inh -54, POLH inh 18µM, Pol beta inh 25µM, Pol iota inh inconclusive
O=C(NCc1ccco1)C1Cc2ccccc2CN1S(=O)(=O)c1ccccc1F (stereo not drawn)	PI5P4K alpha inh -61, POLH inh 10µM, Pol iota inh 13µM, POLK inh inconclusive (no result: Pol beta inh)
COc1cc(NC(C)CCCNC(C)C)c2ncccc2c1OC (stereo not drawn)	Pol iota inh inconclusive (no result: Pol beta inh)
CN(C)c1nc(N/N=C/c2ccccc2O)nc(Nc2ccc(F)cc2)n1	POLH inh 79.4µM, Pol beta inh inconclusive, POLK inh inconclusive
Cc1cc(C)cc(-n2c(C)cc(/C=C3\C(=N)N4N=C(CC(C)C)SC4=NC3=O)c2C)c1	none
O=C(O)c1ccccc1-n1cccc1C(=O)O	POLH inh 39.8µM, Pol beta inh 25.1µM, Pol iota inh inconclusive
O=C(COCc1cc(-c2ccc3c(c2)OCO3)on1)N1CCN(c2ccc(F)cc2)CC1	Pol iota inh 79µM
Brc1cccc[n+]1CCC[n+]1ccccc1Br	Pol iota inh inconclusive (no result: PI4K2A block, PI5P4K alpha inh, POLH inh, Pol beta inh)
Cc1cc2oc(C(=O)NCCc3ccc(S(N)(=O)=O)cc3)c(C)c2cc1C	Pol beta inh 5.62µM, Pol iota inh 25.1µM
O=C(O)c1ccc(NC(=S)NC(=O)c2ccc(-c3ccccc3)cc2)cc1	PI5P4K alpha inh -55
CN1CCc2cccc3c2[C@@H]1Cc1ccc(O)c(O)c1-3	PI5P4K alpha inh -61.2, Pol beta inh inconclusive, Pol iota inh inconclusive
CCN(Cc1cccc(S(=O)(=O)O)c1)c1ccc(C(=C2C=CC(=[N+](CC)Cc3cccc(S(=O)(=O)O)c3)C=C2)c2ccccc2S(=O)(=O)[O-])cc1	Pol iota inh inconclusive, POLK inh 7.94µM (no result: PI4K2A block, PI5P4K alpha inh, POLH inh, Pol beta inh)
CC1(C)CC2(CC(c3ccccc3F)c3ccc(O)c(O)c3O2)NC(=S)N1 (stereo not drawn)	PI5P4K alpha inh -56.0, Pol beta inh inconclusive
O=c1cc(-c2ccc(O)cc2)oc2cc(O)ccc12	none (no result: PI4K2A block, PI5P4K alpha inh, POLH inh, Pol beta inh, Pol iota inh)
Cc1cc(N2C(=O)C(O)=C(C(=O)c3cc4ccccc4o3)C2c2ccc(Cl)cc2)no1 (stereo not drawn)	PI5P4K alpha inh -72.4
COc1cc(C2CC(=O)c3c(ccc4ccccc34)N2)ccc1O (stereo not drawn)	none
N#C/C(=C/c1ccc(-c2cc(C(=O)O)cc(C(=O)O)c2)o1)c1nc2ccccc2s1	Pol beta inh 20µM (no result: PI4K2A block, PI5P4K alpha inh, POLH inh, Pol iota inh, POLK inh)
O=C(NC(NNc1ccc([N+](=O)[O-])cc1)(C(F)(F)F)C(F)(F)F)c1ccc(Cl)cc1	PI5P4K alpha inh -67.0
O=C(COc1ccccc1)Nc1sc2c(c1C(=O)Nc1ccccc1)CCCCC2	POLH inh 79µM, Pol beta inh 18µM, Pol iota inh inconclusive, POLK inh inconclusive (no result: PI5P4K alpha inh)
O=C(NCCN1CCOCC1)C1(C(F)(F)F)C/C(=C/CCO)CCCO1 (stereo not drawn)	none (no result: PI4K2A block, PI5P4K alpha inh, POLH inh, Pol beta inh)
